Results filed as inconclusive are left out. Entries that show only a call come without a potency. A number with no mark means an inactive call. Activity calls are given as the source filed them. The call rests on the fitted dose curve; in most records, active means well fitted inhibition curve with a large enough effect; inconclusive means small, poorly fitted or top-dose-only effect; inactive means flat fitted curve, though single readings scatter.
Assay: qHTS for Inhibitors of Plasmodium falciparum (DD2) proliferation (AID 504314);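 further: parasite DNA measured by SYBR Green fluorescence after red cell lysis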
Details: P. falciparum Dd2 in erythrocytes, SYBR Green growth, 72 h; series mostly up to 6.11 µM
Method in brief: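 Infected RBCs, 0.3% parasitemia, 2.5% Hct; compound 72 h, 37C/5% CO2; lyse + SYBR Green I, RT overnight, dark; read ex485/em535; normalize to DMSO and artemisinin 0.29 uM.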

| SMILES | Potency | activity, negative = inhibition |
| --- | --- | --- |
| CCN1C(=O)[C@@H]2[C@H]3[C@H](O)[C@H](O)CC(=NOC[C@H]4O[C@H](c5ccccc5)C=C[C@H]4Oc4ccc(OC)cc4)[C@@H]3CC[C@H]2C1=O | inactive |  |
| CC(=O)[C@@H]1[C@@H](C)N(Cc2ccccc2)C(=O)N[C@H]1c1ccccc1 | inactive |  |
| CC(CCC#N)[N+](=O)[O-] (configuration not stated) | inactive |  |
| COC(=O)C1=C[C@@]2(c3ccc(OC)cc3[C@@H](OC)[C@@H]2C)[C@@H]2C=C[C@@H]1C2 | inactive |  |
| COc1ccc(C(O)C2=CCCC2=O)cc1 (configuration not stated) | inactive |  |
| CCOC(=O)CN1C(=O)NC(c2ccccc2)C(C(C)=O)=C1C (configuration not stated) | inactive |  |
| CC(C)OC(=O)[C@H](C)NC(=O)N1CCc2nc(-c3ccccc3)c3c(c2C1)CO[C@@H](C)C3 | inactive |  |
| COC1=C[C@H](C(=O)NCCNC(C)=O)[C@@]2(C)Cc3ccccc3[C@@H]2CC1=O | inactive |  |
| COC(=O)N[C@@H](c1ccccc1)[C@]1(C(C)=O)CCCC1=O | inactive |  |
| CC1=C[C@@H](COCc2ccccc2)O[C@@]2(C1)C(=O)N(Cc1ccc(Br)cc1)c1ccccc12 | inactive |  |
| COC(=O)[C@@]1(C=C[C@@H](C)[C@H](OC)c2ccccc2Br)[C@@H]2OCCC[C@@H]21 | inactive |  |
| CC(C)=CCCC(C)=CCN1C(=O)[C@]2(O[C@H](C)CC3=CCCC32)c2c(Br)cccc21 (some centres not stated) | inactive |  |
| CCN1C(=NCCCCO)NC(c2cccc(C(F)(F)F)c2)C(C(=O)OC)=C1C (configuration not stated) | inactive |  |
| CC(=O)OC[C@H]1O[C@H](CCON=C(C)CCC(=O)OC[C@H]2O[C@H](C#Cc3ccccc3)C=C[C@H]2Oc2ccc(C)cc2)C=C[C@H]1OC(C)=O | inactive |  |
| C=C(C(C)=O)C(O)c1ccco1 (configuration not stated) | inactive |  |
| COCCN1C(=O)NC(c2cccc(C(F)(F)F)c2)C(C(C)=O)=C1C (configuration not stated) | inactive |  |
| COC(=O)CC=C[C@@H](C)[C@H](O)c1ccccc1Br | inactive |  |
| CC1=CC[C@@H](COc2ccccc2)O[C@@]2(C1)C(=O)Nc1cccc(Br)c12 | inactive |  |
| C=CCN1C(=O)CC[C@@]23C1=NC(C(=O)OC)=C(C(=O)OC)[C@@H]2N(CC#CC)c1ccccc13 | inactive |  |

| SMILES | Potency | activity, negative = inhibition |
| --- | --- | --- |
| COc1cccc([C@@H]2Oc3ccc(OC)cc3[C@H](O)[C@@H]2O)c1 | inactive |  |
| N#Cc1ccc2c(c1)C[C@]1(c3ccsc3)Oc3c(c(=O)oc4ccccc34)[C@H]2O1 | inactive |  |
| COCCN1C(=O)NC(c2ccc(Br)cc2)C(C(C)=O)=C1C (configuration not stated) | inactive |  |
| C=CCOC(=O)N[C@H](c1cccc(C(F)(F)F)c1)C(C(C)=O)C(C)=O | inactive |  |
| CCC(=O)OC1(C)C(=O)C=C2C=C(c3ccc(C#N)cc3)OC=C2C1=O (configuration not stated) | inactive |  |
| COC(=O)[C@@H]1C=C[C@H](C)[C@H](CCOc2ccccc2)O1 | inactive |  |
| COc1ccc2c(c1)[C@@]1(OCCC=C[C@@H]1C)C(=O)N2CC=C(C)CCC=C(C)C | inactive |  |
| COC(=O)CC=C[C@@H](C)[C@@H](C=NOC[C@@H](O)COCc1ccco1)NS(=O)(=O)c1ccc(C)cc1 | inactive |  |
| C=CC[C@@H]1C=C(C(=O)OC)N(C(=O)C(F)(F)F)[C@@H](c2ccccc2Br)[C@@H]1C | inactive |  |
| CCN(CC)CCCN1C(=O)C2=C(C1=O)C1N(C)c3ccccc3[C@@]13C[C@@H](CO)N(C(=O)CCC(=O)OC)C3=N2 (some centres not stated) | inactive |  |
| COc1cccc([C@@H]2Oc3ccc(OC)cc3C(=O)[C@@H]2OC(=O)N[C@H]2CCCc3ccccc32)c1 | inactive |  |
| CC(=O)Nc1ccc(S(=O)(=O)N2CCc3nc(-c4ccccc4)c4c(c3C2)CO[C@@H](C)C4)cc1 |  | -1.41% [at 1.12 µM] |
| CC(=O)OC[C@H]1O[C@H](CC=NOC[C@@H](O)COCc2ccco2)C=C[C@H]1OC(C)=O | inactive |  |
| CCOC(=O)N1C2=NC(C(=O)OC)=C(C(=O)OC)[C@@H]3N(C)c4ccccc4[C@]23C[C@H]1C(=O)OC | inactive |  |
| COC[C@@H](O)[C@H]1OCc2cc(OC)ccc2[C@H]1C=Cc1ccccc1 | inactive |  |
| C=C(C)C(=O)OC[C@H]1CN2[C@H](c3ccc(Br)cc3)[C@H](C)CC[C@H]2C(=O)O1 | inactive |  |
| CCCCC#C[C@@H]1C=C[C@H](Oc2ccc(C(=O)OC)cc2)[C@@H](COC(=O)OCC)O1 | inactive |  |
| COC(=O)C12C[C@H](C)C3C(C)C(c4ccccc4C31)N2C(=O)C(F)(F)F (some centres not stated) | inactive |  |
